Measurements: PubChem BioAssay (NCI)
The panel holds about 79,000 compounds, 15% with a hit somewhere; the sample as a whole holds those more often. Active and inactive are the calls of the source. Rule as the data show it: active = growth inhibition above about 70%; inactive = the rest.

How the values were obtained:
[1] = NCI Yeast Anticancer Drug Screen. Data for the rad52 strain (AID 147);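 also: 0% = growth of vehicle-treated control cultures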; conditions: S. cerevisiae rad52 mutant growth inhibition, stronger effect = higher value
How it was run: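 Yeast strain carrying a DNA damage repair alteration was exposed to test compounds. Growth inhibition was measured relative to vehicle-treated controls.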

[2] = NCI Yeast Anticancer Drug Screen. Data for the wt1 strain (AID 149);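 also: 0% = growth of vehicle-treated wt1 cultures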; conditions: S. cerevisiae wt1 strain (SPY 50644) growth inhibition, stronger effect = higher value
How it was run: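 Readout: yeast growth inhibition, normalised to vehicle controls, in the wt1 strain exposed to test compounds.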

[3] = NCI Yeast Anticancer Drug Screen. Data for the rad50 strain (AID 155);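 also: 0% = growth of vehicle-only cultures of the same strain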; conditions: S. cerevisiae rad50 strain growth inhibition, stronger effect = higher value
How it was run: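 Compounds were tested on a yeast strain with an engineered DNA damage repair alteration; the reported value is growth inhibition normalised to vehicle treatment.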

[4] = NCI Yeast Anticancer Drug Screen. Data for the mec2-1 strain (AID 157); conditions: S. cerevisiae mec2-1 strain, stronger effect = higher value
How it was run: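 mec2-1 yeast strain, carrying an alteration in DNA damage repair or cell cycle control, was exposed to compounds; growth inhibition was measured relative to vehicle-treated controls.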

[5] = NCI Yeast Anticancer Drug Screen. Data for the rad14 strain (AID 159);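 also: 0% = growth of vehicle-treated control cultures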; conditions: S. cerevisiae rad14 strain growth inhibition, stronger effect = higher value
How it was run: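 Compound-treated yeast with a defined DNA-repair lesion; growth inhibition normalised to vehicle-treated cultures.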

[6] = NCI Yeast Anticancer Drug Screen. Data for the CLN2oe strain (AID 163);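 also: 0% = growth of vehicle-only control cultures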; conditions: S. cerevisiae CLN2oe strain, stronger effect = higher value
How it was run: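 Yeast cells carrying a defined cell-cycle control alteration were exposed to test compounds. Growth inhibition was scored against vehicle-treated control cultures.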

[7] = NCI Yeast Anticancer Drug Screen. Data for the cln2 rad14 strain (AID 165);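 also: 0% = growth equal to vehicle treated cultures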; conditions: S. cerevisiae cln2 rad14 strain, stronger effect = higher value
How it was run: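 Yeast carrying cln2 and rad14 alterations (cell cycle control and DNA damage repair) were exposed to compounds. Growth inhibition was measured against vehicle-treated controls.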

[8] = NCI Yeast Anticancer Drug Screen. Data for the bub3 strain (AID 167); conditions: S. cerevisiae bub3 mutant strain, stronger effect = higher value
How it was run: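 Growth of a checkpoint-deficient yeast mutant is measured after compound exposure. Values represent inhibition relative to vehicle.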

[9] = NCI Yeast Anticancer Drug Screen. Data for the wt2 strain (AID 169);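 also: 0% = growth of vehicle-treated yeast cultures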; conditions: S. cerevisiae wt2 strain growth inhibition, stronger effect = higher value
How it was run: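 Yeast cells were exposed to test compounds, and growth inhibition was measured relative to vehicle-treated controls.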

[10] = NCI Yeast Anticancer Drug Screen. Data for the mlh1 strain (AID 171);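 also: 0% = growth of vehicle-treated control cultures of the same strain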; conditions: S. cerevisiae mlh1 strain growth inhibition, stronger effect = higher value
How it was run: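 Yeast carrying a defined genetic alteration in DNA damage repair or cell cycle control were exposed to test compounds. Growth inhibition was measured relative to vehicle-treated controls.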

[11] = NCI Yeast Anticancer Drug Screen. Data for the sgs1 strain (AID 173);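 also: 0% = growth of vehicle-only control cultures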; conditions: S. cerevisiae sgs1 mutant, stronger effect = higher value
How it was run: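 Yeast mutant strains carrying defined defects in DNA damage repair or cell cycle control were exposed to test compounds. Growth inhibition was scored against vehicle-treated controls.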

[12] = NCI Yeast Anticancer Drug Screen. Data for the mlh1 rad18 strain (AID 175); conditions: S. cerevisiae mlh1 rad18 strain growth inhibition, stronger effect = higher value
How it was run: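 Growth inhibition of the yeast strain was measured after compound exposure and expressed relative to vehicle-treated controls. The strain carries defined defects in DNA damage repair.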

[13] = NCI Yeast Anticancer Drug Screen. Data for the rad18 strain (AID 177); conditions: S. cerevisiae rad18 mutant growth inhibition, stronger effect = higher value
How it was run: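 Yeast carrying a defined DNA damage repair alteration were exposed to compounds. Growth inhibition was expressed relative to vehicle-treated controls.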

[14] = NCI Yeast Anticancer Drug Screen. Data for the rad50EPP+ strain (AID 151);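 also: 0% = growth of vehicle-treated control cultures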; conditions: S. cerevisiae rad50 mutant strain, stronger effect = higher value
How it was run: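 Yeast strain carrying rad50 alteration (rad50EPP+) exposed to compounds; growth inhibition measured relative to vehicle-treated controls.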

[15] = NCI Yeast Anticancer Drug Screen. Data for the mgt1 strain (AID 153); conditions: S. cerevisiae mgt1 mutant growth inhibition, stronger effect = higher value
How it was run: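 Yeast mgt1 strain (DNA repair/cell-cycle alteration panel) exposed to compounds; growth inhibition measured relative to vehicle-treated controls.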

[16] = NCI Yeast Anticancer Drug Screen. Data for the sgs1 mgt1 strain (AID 161);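 also: 0% = growth of cultures given vehicle only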; conditions: S. cerevisiae sgs1 mgt1 strain, stronger effect = higher value
How it was run: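 Yeast cells carrying a defined DNA-repair defect were exposed to test compounds. Growth inhibition was measured relative to vehicle-treated controls.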

[17] = at 5.0 µM (retest, dose inferred, filed as 0.5)
[18] = at 50.0 µM (retest, dose inferred, filed as 5.0)

Measured: growth inhibition

CCCCC(=O)c1c(O)nc2sccn2c1=O
inactive: [1]; at 1.2 µM 8% | [1]; at 3.7 µM 18% | [1]; at 11.0 µM 64% | [2]; at 1.2 µM 25% | [2]; at 3.7 µM 29% | [2]; at 11.0 µM 52% | [3]; at 1.2 µM 14% | [3]; at 3.7 µM 31% | [3]; [17] 30% | [4]; at 1.2 µM 22% | [4]; at 3.7 µM 17% | [4]; [17] 10% | [5]; at 1.2 µM 22% | [5]; at 3.7 µM 68% | [6]; at 1.2 µM 9% | [6]; at 3.7 µM 5% | [6]; at 11.0 µM 26% | [7]; [17] 22% | [7]; [18] 37% | [7]; at 50.0 µM 53% | [8]; at 1.2 µM 6% | [8]; at 3.7 µM 11% | [8]; [17] 47% | [8]; at 11.0 µM 62% | [9]; at 1.2 µM 7% | [9]; at 3.7 µM 19% | [10]; at 1.2 µM 27% | [11]; at 1.2 µM 33% | [11]; at 3.7 µM 55% | [12]; [17] 63% | [13]; at 1.2 µM 17% | [13]; at 3.7 µM 20%
active: [1]; at 33.0 µM 96% | [1]; at 100.0 µM 98% | [2]; at 33.0 µM 94% | [2]; at 100.0 µM 98% | [3]; at 11.0 µM 82% | [3]; at 33.0 µM 97% | [3]; [18] 85% | [3]; at 50.0 µM 85.4% | [3]; at 100.0 µM 98% | [4]; at 11.0 µM 82% | [4]; at 33.0 µM 97% | [4]; [18] 88% | [4]; at 50.0 µM 85.3% | [4]; at 100.0 µM 98% | [5]; at 11.0 µM 98% | [5]; at 33.0 µM 98% | [5]; at 100.0 µM 98% | [6]; at 33.0 µM 78% | [6]; at 100.0 µM 89% | [8]; at 33.0 µM 94% | [8]; [18] 92% | [8]; at 50.0 µM 87.2% | [8]; at 100.0 µM 96% | [9]; at 11.0 µM 86% | [9]; at 33.0 µM 98% | [9]; at 100.0 µM 99% | [10]; at 3.7 µM 74% | [10]; at 11.0 µM 95% | [10]; at 33.0 µM 97% | [10]; at 100.0 µM 98% | [11]; at 11.0 µM 92% | [11]; at 33.0 µM 97% | [11]; at 100.0 µM 98% | [12]; [18] 95% | [12]; at 50.0 µM 83.4% | [13]; at 11.0 µM 72% | [13]; at 33.0 µM 95% | [13]; at 100.0 µM 97%

COc1ccc2oc(-c3ccc(Cl)cc3)c(N3CCN(C)CC3)c2c1
inactive: [1]; at 1.2 µM -1% | [1]; at 3.7 µM 0% | [14]; at 1.2 µM -1% | [14]; at 3.7 µM -4% | [14]; at 11.0 µM 28% | [15]; at 1.2 µM -2% | [15]; at 3.7 µM -1% | [3]; at 1.2 µM -3% | [3]; at 3.7 µM 0% | [3]; at 50.0 µM 56.3% | [4]; at 1.2 µM -3% | [4]; at 3.7 µM -3% | [4]; [17] 9% | [4]; at 50.0 µM 54.7% | [5]; at 1.2 µM 0% | [5]; at 3.7 µM 13% | [16]; [17] 23% | [16]; at 50.0 µM 58.5% | [7]; [17] 17% | [8]; at 1.2 µM -3% | [8]; at 3.7 µM -6% | [8]; [17] 17% | [8]; at 50.0 µM 62.1% | [10]; at 1.2 µM -2% | [10]; at 3.7 µM 0% | [12]; [17] 59% | [12]; at 50.0 µM 51.5% | [13]; at 1.2 µM 1% | [13]; at 3.7 µM 4%
active: [1]; at 11.0 µM 91% | [1]; at 33.0 µM 98% | [1]; at 100.0 µM 99% | [14]; at 33.0 µM 99% | [14]; at 100.0 µM 99% | [15]; at 11.0 µM 99% | [15]; at 33.0 µM 100% | [15]; at 100.0 µM 99% | [3]; [17] 79% | [3]; at 11.0 µM 94% | [3]; at 33.0 µM 99% | [3]; [18] 99% | [3]; at 100.0 µM 99% | [4]; at 11.0 µM 87% | [4]; at 33.0 µM 98% | [4]; [18] 100% | [4]; at 100.0 µM 99% | [5]; at 11.0 µM 99% | [5]; at 33.0 µM 99% | [5]; at 100.0 µM 99% | [16]; [18] 100% | [7]; [18] 98% | [7]; at 50.0 µM 99.5% | [8]; at 11.0 µM 98% | [8]; at 33.0 µM 99% | [8]; [18] 99% | [8]; at 100.0 µM 99% | [10]; at 11.0 µM 90% | [10]; at 33.0 µM 99% | [10]; at 100.0 µM 99% | [12]; [18] 99% | [13]; at 11.0 µM 91% | [13]; at 33.0 µM 99% | [13]; at 100.0 µM 99%
